Experimental data from PubChem BioAssay (NCI).
About 79,000 compounds went through this panel and 15% of them were active in at least one assay; those are over-represented in the sample as a whole. Unmarked numbers belong to inactive results. The source made the active and inactive calls. Rule as the data show it: active = growth inhibition above about 70%; inactive = the rest.

Assay: NCI Yeast Anticancer Drug Screen. Data for the bub3 strain (AID 167)
Settings: S. cerevisiae bub3 mutant strain, at 50.0 µM, hits give high values
Summary of the method: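 Whole-cell yeast assay. The mutant strain was incubated with compounds, and growth inhibition was determined by comparison with vehicle-treated cells.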

**Q.** With `CCCCCCCCCCCCCCCCCCNC(=O)NCc1ccncc1` as the compound, how does the growth inhibition read?
**A.** -0.35%

**Q.** Which growth inhibition does the source give for `COCC(=O)c1ccccc1-c1ccccc1` here?
**A.** -11.2%

**Q.** For `Cn1nc(-c2ccc(Cl)c(Cl)c2)[n+]([O-])c2c(=O)n(C)c(=O)nc1-2`, which growth inhibition is on record?
**A.** 85.3% (active)

**Q.** With `CC(C)(C)OC(=O)NC(Cc1ccccc1)OCc1ccccc1` (stereo not given) as the compound, how does the growth inhibition read?
**A.** -15.4%

**Q.** Which growth inhibition does the source give for `O=C(/C=C/c1ccc([N+](=O)[O-])cc1)NN=C(c1ccccc1)c1ccccc1` here?
**A.** -9.5%

**Q.** Which growth inhibition does the source give for `CC(C)N(CSc1ccc([N+](=O)[O-])cc1)CSc1ccc([N+](=O)[O-])cc1` here?
**A.** -4.7%

**Q.** Which growth inhibition does the source give for `COC(=O)c1c2c(C)ccc(C)c2nc2c(C)ccc(C)c12` here?
**A.** 22.7%

**Q.** Which growth inhibition does the source give for `O=C(O)c1nc(Cl)c(Cl)[nH]c1=O` here?
**A.** 2.5%

**Q.** With `NC(=O)c1ccc(C(F)(F)F)cc1O` as the compound, how does the growth inhibition read?
**A.** 1.2%

**Q.** For `CN(C)/N=C\c1ccc(C(=O)O)cc1`, which growth inhibition is on record?
**A.** 28.3%

**Q.** With `CC(=O)NCC(=O)c1ccccc1` as the compound, how does the growth inhibition read?
**A.** -6.35%

**Q.** With `Cc1[nH]n(-c2ccccc2)c(=O)c1/C=N\C(N)=S` as the compound, how does the growth inhibition read?
**A.** -48%

**Q.** With `CCOC(=O)c1ccc(N=c2sc3ccccc3nc2Nc2ccc(C(=O)OCC)cc2)cc1` as the compound, how does the growth inhibition read?
**A.** 2.3%

**Q.** With `COC(=O)C(N)Cc1ccc(O)c(O)c1` (stereo not given) as the compound, how does the growth inhibition read?
**A.** 22.9%

**Q.** With `O=C1CSC(=S)N1` as the compound, how does the growth inhibition read?
**A.** -7.15%

**Q.** With `CCN(CC)C(CC(=O)c1ccccc1)C(=O)c1ccccc1` (stereo not given) as the compound, how does the growth inhibition read?
**A.** 13.3%

**Q.** For `[N-]=[N+]=NC1CC(n2ccc(N)nc2=O)OC1CO` (stereo not given), which growth inhibition is on record?
**A.** -8.95%

**Q.** For `CN(C)CCNC(=O)c1cccc2c(Nc3ccc(S(N)(=O)=O)cc3)c3ccccc3nc12`, which growth inhibition is on record?
**A.** -23.6%

**Q.** Which growth inhibition does the source give for `CCCCc1nc(C)oc1C(C)C` here?
**A.** -23.9%

**Q.** For `O=COCCCc1ccccc1`, which growth inhibition is on record?
**A.** 3.15%

**Q.** Which growth inhibition does the source give for `C=CCNC(=O)/C=C/C(=O)O` here?
**A.** 12.5%

**Q.** Which growth inhibition does the source give for `CC1=CC=CC(C)(C)C(=O)C1=O` here?
**A.** -21.5%

**Q.** With `CCN(CC)CCOC(=O)c1c(C)cc(C)cc1C` as the compound, how does the growth inhibition read?
**A.** -15.6%

**Q.** For `Cc1cc(C)c(NS(=O)c2cccc(Cl)c2)c(C)c1` (stereo not given), which growth inhibition is on record?
**A.** -35.2%

**Q.** For `CCOC(=O)C(C(=O)c1cccnc1)C(C(=O)OCC)C(=O)c1cccnc1` (stereo not given), which growth inhibition is on record?
**A.** 12.1%

**Q.** With `C=C1CCCCCCCCC/C=C/1SCCCSC` as the compound, how does the growth inhibition read?
**A.** -19%

**Q.** With `CC1(C)C2CC=C(CCO)C1C2` (stereo not given) as the compound, how does the growth inhibition read?
**A.** 0.05%

**Q.** Which growth inhibition does the source give for `CC(=O)c1ccc(N=C2C(=O)Nc3ccccc32)cc1` here?
**A.** 9%

**Q.** For `C[N+]1(C)CCC(C(=O)c2ccccc2)CC1`, which growth inhibition is on record?
**A.** 17%

**Q.** With `c1ccc(CNCc2ccccc2)cc1` as the compound, how does the growth inhibition read?
**A.** 18.6%

**Q.** Which growth inhibition does the source give for `COc1cc(CCNC(=O)CC(C)C)ccc1OCc1ccccc1` here?
**A.** -11.9%

**Q.** Which growth inhibition does the source give for `O=C(Cl)CCc1ccnc2ccccc12` here?
**A.** 2.4%

**Q.** For `Cc1nc2ccc(Cl)c(Cl)c2s1`, which growth inhibition is on record?
**A.** 6.65%

**Q.** With `CC(C)[C@H]1CC[C@@](C)(C(=O)O)C1` as the compound, how does the growth inhibition read?
**A.** 23.4%

**Q.** Which growth inhibition does the source give for `CC(C)CCOC(=O)c1ccc(C(C)C)cc1` here?
**A.** 46.6%

**Q.** With `COc1cccc(/C(Cl)=C(\C=O)c2cccc(OC)c2)c1` as the compound, how does the growth inhibition read?
**A.** 34%

**Q.** For `O=[N+]([O-])c1ccc(OP2(Oc3ccc([N+](=O)[O-])cc3)=NP(Oc3ccc([N+](=O)[O-])cc3)(Oc3ccc([N+](=O)[O-])cc3)=NP(Oc3ccc([N+](=O)[O-])cc3)(Oc3ccc([N+](=O)[O-])cc3)=NP(Oc3ccc([N+](=O)[O-])cc3)(Oc3ccc([N+](=O)[O-])cc3)=N2)cc1`, which growth inhibition is on record?
**A.** -1.65%

**Q.** With `O=C(O)NC(c1ccccc1)C(NC(=O)c1ccccc1)c1ccccc1` (stereo not given) as the compound, how does the growth inhibition read?
**A.** -7.35%

**Q.** With `FC1(F)C(F)(F)C(F)(F)C2(F)C(F)(F)C(F)(F)C(F)(F)C(F)(F)C2(F)C1(F)F` (stereo not given) as the compound, how does the growth inhibition read?
**A.** -0.8%

**Q.** With `CCC(C)(O)CCC(C)(O)CC` (stereo not given) as the compound, how does the growth inhibition read?
**A.** 20%
